This test relates to E. coli BW25113 marRABp lux reporter. As to the kind of experiment: promoter activity interaction Z-score (Lux/OD deviation from empty-vector control); higher = stronger promoter induction by the compound. How it is done:
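E. coli BW25113 (wild type or ΔmarA/ΔsoxS/Δrob) carrying pTU175 luxCDABE promoter reporters was grown in LB in 384-well plates at 37°C with each of 94 compounds at 4 two-fold concentrations, in biological duplicates. Luminescence and OD600 were read every 30 min for 12 h and integrated as AUC over 8 h (0-8 h WT, 1-9 h mutants). Lux AUC was divided by OD AUC; the interaction score is the residual of a Huber robust fit of each promoter against the empty-vector control, then Z-transformed per promoter.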

± gives the standard deviation of the averaged measurements.

Take `Oc1cc(O)c2c(c1)O[C@@H](c1ccc(O)c(O)c1)[C@H](O)C2` [Catechin]: the “promoter activity interaction Z-score” value runs as follows: (18.1 µg/ml, genetic background: wild type) 0.176 ± 0.43; (18.1 µg/ml, genetic background: ΔmarA) -0.0258 ± 0.23; (18.1 µg/ml, genetic background: Δrob) 0.052 ± 0.11; (18.1 µg/ml, genetic background: ΔsoxS) -0.135 ± 0.017; (36.3 µg/ml, genetic background: wild type) -0.308 ± 0.32; (36.3 µg/ml, genetic background: ΔmarA) -0.311 ± 0.035. Besides, the “promoter activity interaction Z-score” value runs as follows: (36.3 µg/ml, genetic background: Δrob) -0.0876 ± 0.28; (36.3 µg/ml, genetic background: ΔsoxS) -0.0441 ± 0.25; (72.6 µg/ml, genetic background: wild type) 0.00953 ± 0.33; (72.6 µg/ml, genetic background: ΔmarA) -0.104 ± 0.28; (72.6 µg/ml, genetic background: Δrob) -0.105 ± 0.045; (72.6 µg/ml, genetic background: ΔsoxS) -0.241 ± 0.033. Also, the “promoter activity interaction Z-score” value is, setting by setting: (145.1 µg/ml, genetic background: wild type) -0.286 ± 0.36; (145.1 µg/ml, genetic background: ΔmarA) -0.359 ± 0.22; (145.1 µg/ml, genetic background: Δrob) -0.128 ± 0.36; (145.1 µg/ml, genetic background: ΔsoxS) -0.183 ± 0.067.

With `CN(C)C(=O)C(CCN1CCC(O)(c2ccc(Cl)cc2)CC1)(c1ccccc1)c1ccccc1` [Loperamide], the “promoter activity interaction Z-score” value by setting is: (32.1 µg/ml, genetic background: wild type) -0.202 ± 0.03; (32.1 µg/ml, genetic background: ΔmarA) -0.0422 ± 0.33; (32.1 µg/ml, genetic background: Δrob) -0.0553 ± 0.2; (32.1 µg/ml, genetic background: ΔsoxS) -0.22 ± 0.2; (64.2 µg/ml, genetic background: wild type) -0.233 ± 0.17; (64.2 µg/ml, genetic background: ΔmarA) 0.346 ± 0.1. Moreover, the “promoter activity interaction Z-score” value by setting is: (64.2 µg/ml, genetic background: Δrob) -0.132 ± 0.024; (64.2 µg/ml, genetic background: ΔsoxS) -0.171 ± 0.18; (128.4 µg/ml, genetic background: wild type) -0.314 ± 0.22; (128.4 µg/ml, genetic background: ΔmarA) 0.0947 ± 0.21; (128.4 µg/ml, genetic background: Δrob) -0.192 ± 0.036; (128.4 µg/ml, genetic background: ΔsoxS) -0.213 ± 0.17. Also, the “promoter activity interaction Z-score” value is, setting by setting: (256.8 µg/ml, genetic background: wild type) -0.0275 ± 0.19; (256.8 µg/ml, genetic background: ΔmarA) 0.711 ± 0.64; (256.8 µg/ml, genetic background: Δrob) -0.0389 ± 0.11; (256.8 µg/ml, genetic background: ΔsoxS) -0.046 ± 0.47.

These data come from the supplement of paper PMC12282887.
